Source: PubChem BioAssay AID624151 (Broad Institute, 2012)
About 410 (1.5%) of roughly 28,000 compounds were called active. The full list was thinned out, with actives kept by preference. Unmarked numbers belong to inactive results. No stated cut-off is given here; in the data, active means activation above about 52%; inconclusive means no clear call, values can overlap the other calls; inactive means below that.

assay: mutant p53 pathway re-activators, primary screen, cell-based, SW480, luciferase, single point, HTS (AID 624151); conditions: SW480 PUMA-promoter luciferase, p53 mutant reactivation; at 9.98 µM; active compounds read high

SMILES	activation
CCc1ccccc1NC(=O)COc1cc(O)c2c(=O)cc(-c3ccccc3)oc2c1	-9.5%
Cc1cc(C)c2oc(-c3ccc(C)c(NC(=O)COc4ccccc4C)c3)nc2c1	-4.75%
C[C@@H]1CN([C@@H](C)CO)C(=O)c2cc(C#CC(C)(C)O)cnc2O[C@H]1CN(C)Cc1cccc(F)c1	-7.7%
COc1ccccc1NC(=O)CN(c1ccc(Br)c(C)c1)S(C)(=O)=O	7.45%
C[C@H]1CN([C@@H](C)CO)C(=O)c2cc(-c3cccc(C(=O)N(C)C)c3)cnc2O[C@H]1CN(C)S(=O)(=O)c1ccccc1	10.1%
Cc1cc2nc(-c3ccc(NC(=O)COc4ccccc4[N+](=O)[O-])cc3)oc2cc1C	68.1% (active)
O=C(Nc1ccc(-c2nc3ccccc3o2)c(O)c1)c1ncn[nH]1	-35%
COc1ccccc1CC(=O)Nc1ccc(-c2nnc(-c3ccc(C)cc3)o2)cc1	-31.3%
COCCNC(=O)C[C@@H]1C[C@@H]2c3cc(NC(=O)Nc4ccc(C(F)(F)F)cc4)ccc3O[C@@H]2[C@@H](CO)O1	11.3%
COCC#Cc1cnc2c(c1)C(=O)N([C@H](C)CO)C[C@H](C)[C@H](CN(C)C(=O)CCN1CCCCC1)O2	6.72%
Cc1ccc(S(=O)(=O)c2nc(-c3cccs3)oc2NCc2cccnc2)cc1	-4.49%
CC(=O)c1cccc(NC(=O)C(C)N(c2ccc(C)cc2)S(C)(=O)=O)c1 (stereo unspecified)	0.89%
CC(=O)Oc1ccc(C(=O)N(C(=O)c2ccc(OC(C)=O)cc2)c2cc(C)ccn2)cc1	6.89%
O=C(c1ccccc1Br)N1CCN(c2ccc([N+](=O)[O-])c(NCc3cccnc3)c2)CC1	1.31%
COc1ccccc1NC(=O)C1=C(C)Nc2nnnn2C1c1ccccc1OCc1ccccc1 (stereo unspecified)	11.3%
Cc1cccc(NC(=O)CSc2nc3c(cc2C#N)CCCCC3)c1	90.8% (active)
COc1cccc(C#Cc2cnc3c(c2)C(=O)N([C@@H](C)CO)C[C@H](C)[C@@H](CN(C)C(=O)C2CCC2)O3)c1	9.52%
Cc1ccc(OCC(=O)Nc2cc(-c3nc4cc(C)c(C)cc4o3)ccc2C)cc1	39.9%
COc1ccc(Cl)cc1NC(=O)CSc1nnc(-c2ccc(Cl)c(Cl)c2)n1C	1.7%
Cc1cc(C)c2oc(-c3cccc(NC(=O)COc4ccc(Br)cc4)c3C)nc2c1	-29.6%
C[C@@H]1CN([C@H](C)CO)C(=O)c2c(c3ccccc3n2C)-c2ccccc2CO[C@@H]1CN(C)C(=O)Nc1ccccc1	10.9%
CC(C)C#Cc1ccc2c(c1)O[C@@H](CN(C)Cc1ccncc1)[C@@H](C)CN([C@@H](C)CO)S2(=O)=O	-4.79%
O=C(O)CCSc1nnc2c(n1)[nH]c1ccccc12	-2.83%

SMILES	activation
CCCNC(=O)N(C)C[C@@H]1Oc2ncc(-c3cccc(C#N)c3)cc2C(=O)N([C@@H](C)CO)C[C@H]1C	0.271%
COc1ccc(C(=O)CCC(=O)Nc2ccc(Br)cc2)cc1	-1.31%
Cc1cc(C)c(C)c(Oc2coc3cc(OCC(=O)Nc4ccccc4Cl)ccc3c2=O)c1	-8.1%
CN(CC(=O)Nc1ccccc1C#N)S(=O)(=O)c1ccc2ccccc2c1	0.461%
COc1ccc(C#Cc2cnc3c(c2)C(=O)N([C@H](C)CO)C[C@H](C)[C@@H](CN(C)C)O3)cc1	0.282%
O=C(CC(C(=O)O)N1CCNCC1)Nc1cccc(Cl)c1 (stereo unspecified)	13.8%
COc1ccc(OC)c(S(=O)(=O)N(C)CC(=O)Nc2cccc(Cl)c2C)c1	-5.43%
CCn1cc(CNC(=S)Nc2cc(OC)ccc2OC)cn1	-10.5%
COc1ccccc1NC(=O)CSc1n[nH]c(C)n1	-9.46%
CCCC#Cc1cnc2c(c1)C(=O)N([C@H](C)CO)C[C@H](C)[C@@H](CN(C)C(=O)c1cccnc1)O2	2.84%
O=C(C[C@H]1C[C@@H]2c3cc(NC(=O)c4ccc5c(c4)OCO5)ccc3O[C@@H]2[C@@H](CO)O1)NCCN1CCCCC1	13.6%
COc1cc(CO)cc(Cl)c1OCc1cccc([N+](=O)[O-])c1	0.353%
O=C(C[C@@H]1C[C@H]2c3cc(NC(=O)NC4CCCC4)ccc3O[C@H]2[C@H](CO)O1)NCc1cc(F)ccc1F	-2.6%
CS(=O)(=O)N(CC(=O)Nc1ccccc1C(=O)N1CCOCC1)c1ccc(I)cc1	9.09%
Cc1ccc2nc(-c3ccncc3)cc(C(=O)NCc3ccccn3)c2c1	-3.82%
Cc1ccnc(NC(c2cccc([N+](=O)[O-])c2)c2ccc3ccc(C)nc3c2O)c1 (stereo unspecified)	-13.9%
COC(=O)COc1cccc(NC(=O)c2cc(OC)c(OC)c(OC)c2)c1	9.43%
COc1ccccc1CCNC(=O)c1cnccn1	18.5%
COC(=O)c1cc(OC)c(OC)cc1NC(=O)COc1ccc(Cl)cc1	-22.9%
COc1ccc(OC(C)C(=O)Nc2ccc(OC)c(OC)c2)cc1 (stereo unspecified)	8.88%
CCCC#Cc1cnc2c(c1)C(=O)N([C@H](C)CO)C[C@@H](C)[C@@H](CN(C)C(=O)Nc1ccccc1OC)O2	-6.47%
CN(c1ccc(C(=O)NCc2ccccn2)cc1)S(C)(=O)=O	5.75%
CNC[C@H]1Oc2cc(C#CC(C)(C)O)ccc2S(=O)(=O)N([C@@H](C)CO)C[C@@H]1C	15.9%
